Experimental findings from PubChem BioAssay (NCI) are described below.

This is part of a sample that, as a whole, favours compounds with a hit. Of some 83,000 tested, about 20% had one in any assay.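 Single-dose data. Exposure time 48 hours. Values below 10 considered active.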 Values without a mark were called inactive. Active and inactive are the calls of the source.

Holding throughout (assay): NCI-60 one-dose screen, 48 h (100 = growth as untreated, 0 = no growth, -100 = all killed)
Common to all, as to settings: 10 µM unless noted

The test system of test [1] is DU-145 prostate.
The subject of test [2] is K-562 leukemia.
In test [3] the test system is MALME-3M melanoma.
Test [4] relates to MDA-MB-231 breast.
For test [5], the system named is RXF 393 renal.
Test [6] concerns SF-268 CNS.
For test [7], the system named is SF-295 CNS.
The test system of test [8] is SF-539 CNS.
In test [9] the test system is UACC-257 melanoma.
Test [10] deals with M14 melanoma.
Test [11] has as its system HCT-15 colon.
Test [12] concerns HT29 colon.
In test [13] the test system is SNB-75 CNS.
Test [14] concerns SNB-19 CNS.
Test [15] relates to U251 CNS.
In test [16] the test system is PC-3 prostate.
Test [17] concerns SK-MEL-5 melanoma.
Test [18] has as its system UACC-62 melanoma.
The subject of test [19] is LOX IMVI melanoma.
Test [20] relates to SK-MEL-28 melanoma.

As to `CN(Cc1cnc2nc(N)nc(N)c2n1)c1ccc(C(=O)NC(CCC(=O)O)C(=O)O)cc1Br` (stereo not given), the growth in test [1] was 25.2%; in test [2], 31.1%; in test [3] it was 98.1%; in test [4], 60.2%; in test [5] it was 58.6%; in test [6], 34.4%. The growth in test [7] is 27%; in [8], 6.95% (active); in test [9], 59.4%; in [10], 30.9%; in test [11], 34.9%; in [12] it was 21.2%. For the same compound, the growth is 54.5% in test [13]; 45.4% in test [14]; 43% in test [15]; 56.9% in test [16]; 13.8% in test [17]; 30.9% in test [18]. Also, the growth in test [19] was 17.7%; in [20], 50%.

For `C=C1C(=O)O[C@H]2[C@H]1CC/C(COC(=O)CSCSCC(=O)OC/C1=C/CC[C@@]3(C)O[C@H]3[C@H]3OC(=O)C(=C)[C@@H]3CC1)=C\CC[C@@]1(C)O[C@@H]21`, the growth in [1] is 28.3%; in [2], 3.55% (active); in [3] it was -4.65% (active); in test [4] it was -27.9% (active); in test [5], -86.7% (active); in test [6], 20.7%. For the same compound, the growth in test [7] was 70.3%; in test [8] it was 3.58% (active); in test [9], 34.1%; in test [10], 4.26% (active); in test [11], 0.182% (active); in test [12], -3.63% (active). For the same compound, the growth is 60.4% in test [13]; 54% in test [14]; 10.8% in [15]; 0.538% (active) in test [16]; 66.1% in [17]; 24.2% in test [18]. The growth in test [19] is -48.5% (active); in test [20] it was -4.58% (active).

In the case of `CCN1C(=O)N(CC)C2C1NC(=S)N2/N=C/c1ccc(C(F)(F)F)cc1` (stereo not given), the growth in test [1] was 90.5%; in [2], 37%; in [3], 44.1%; in test [4], 66.2%; in [5], 52.6%; in test [6], 77.7%. Also, the growth is 66.3% in test [7]; 79.8% in [8]; 78.9% in test [9]; 53.4% in [10]; 39.4% in test [11]; 43.6% in test [12]. Further, the growth in test [13] was 48.5%; in test [14] it was 73.6%; in [15] it was 70.5%; in test [16], 59.7%; in test [17] it was 52%; in [18], 47.4%. For the same compound, the results for the growth in test [19] and in [20] were 73.2% and 76.3%, respectively.

With `CN1C(=O)/C(=C/c2ccc(C(=O)Nc3ncc(Cc4cccc(Cl)c4)s3)cc2)SC1=S`, the growth in test [1] was 66.3%; in test [2], 55.1%; in [3], 67.9%; in [4], 77.4%; in test [5], 64.4%; in test [6], 61.7%. Also, the growth in [7] is 31%; in test [8], 67.5%; in test [9], 79.8%; in [10] it was 17%; in [11], 35.3%; in [12], 61.1%. Also, the growth is 73.6% in test [13]; 73.5% in [14]; 65.2% in [15]; 73.3% in test [16]; 25.7% in [17]; 20.4% in test [18]. For the same compound, the growth in [19] was 22.7%; in test [20], 63.4%.

Take `Cc1ccc(S(=O)(=O)OCCCOS(=O)(=O)c2ccc(C)cc2)cc1`: the growth in test [1] is 95%; in test [2], 65.9%; in [3], 100%; in [4], 110%; in test [5], 107%; in test [6], 101%. Besides, the growth in test [7] is 107%; in [8], 122%; in test [9], 81.1%; in test [10], 98%; in test [11], 106%; in [12], 102%. Moreover, the growth in test [13] was 99.7%; in test [14] it was 97.9%; in test [15], 96.4%; in [16], 89.3%; in test [17], 116%; in test [18], 103%. Besides, the growth in test [19] was 108%; in [20], 109%.

On to `O=C1/C=C/[C@@H](O)[C@@H]2C[C@@H](O)C[C@H]2/C=C/CCC[C@@H](O)CCO1`, for which the growth was 105% in [1]; 105% in [2]; 60.9% in [3]; 113% in [4]; 52.4% in test [5]; 85.6% in test [6]. For the same compound, the growth is 89.2% in test [7]; 101% in [8]; 49.3% in test [9]; 77.8% in test [10]; 107% in test [11]; 91.6% in test [12]. In addition, the growth is 41.2% in [13]; 104% in test [14]; 92.3% in test [15]; 90.6% in [16]; 22.9% in test [17]; 110% in test [18]. Further, the results for the growth in test [19] and in test [20] were 94.7% and 28.7%, respectively.

Consider `Cc1cn(-c2cc(NC(=O)c3cncc(C#Cc4c(N)ncc5ccc(F)cc45)c3)cc(C(F)(F)F)c2)cn1`, for which the growth is 70.5% in test [1]; 3.34% (active) in test [2]; 21.5% in [3]; 27.1% in test [4]; 62.7% in test [5]; 64.6% in test [6]. Besides, the growth in test [7] is 85.2%; in test [8], 51.5%; in test [9], 52.9%; in test [10], 26.6%; in [11], 49.9%; in test [12], 8.94% (active). The growth in test [13] is 76.8%; in test [14], 91.9%; in test [15] it was 80.4%; in test [16] it was 71.7%; in test [17], 27.4%; in test [18] it was 33.8%. Besides, the growth in test [19] was 23%; in [20], 42.4%.

Regarding `NC1=Nc2cc(OCCCCN3Cc4ccccc4C3)c(OCC3CC3)cc2C12CCCC2`, the growth in [1] was 65%; in [2], 2.5% (active); in test [3] it was -88.5% (active); in [4] it was 19.3%; in test [5], 30.2%; in test [6], 56.1%. Besides, the growth is 61.7% in [7]; -8.18% (active) in [8]; -83.2% (active) in test [9]; -89.7% (active) in test [10]; 3.13% (active) in [11]; 2.03% (active) in test [12]. The growth is 71.5% in [13]; 76.9% in test [14]; 24.2% in [15]; 44.1% in test [16]; -91.5% (active) in test [17]; 50.5% in test [18]. Further, the growth is -80.7% (active) in test [19] and -81.4% (active) in test [20].
